Test results from PubChem BioAssay AID493216 (National Center for Advancing Translational Sciences (NCATS), 2011).
Calls of active or inactive are those of the source. Calls follow the shape of the full dose curve.

Target: Polyunsaturated fatty acid lipoxygenase ALOX12 (Homo sapiens) (UniProt P18054)
Test: Inhibitors of 12-hLO (12-human lipoxygenase): Cuvette-Based Hit Assay for Validation of Followup Compounds
Settings: purified 12-hLO, cuvette absorbance 234 nm
Experimental: The enzyme activity of 12-hLO was determined by a direct measurement of product formation by monitoring the absorbance at 234 nm in a 2 mL cuvette. IC50 values of inhibitors were obtained by measuring the enzymatic rate at a variety of concentrations (Carroll et al, Segraves et al). This assay was used to validate actives or inconclusive putative inhibitors identified in the primary screen (see related BioAssay AIDs). Assay Provider: Holman, T.R., University of California, Santa Cruz Screening Center PI: Austin, Christopher P. Screening Center: NIH Chemical Genomics Center
For control experiments, 2 mL of substrate buffer (10 uM arachidonic acid / 25 mM HEPES / 0.01% (v/v) Triton X-100, pH 8.0) was aliquoted in a cuvette with a magnetic stir bar. After equilibrium was ensured, an aliquot of inhibitor solvent was added (DMSO), and equilibrium was once again assured. The reaction was started by adding enzyme to the cuvette and the reaction was followed until completed. The inhibition experiments were performed as above, except the actual inhibitory compound was added instead of vehicle. To achieve an IC50, typically 5 concentrations of the inhibitor were studied. If the inhibitor concentration was constant, then five different reaction volumes were used. Step \ Parameter \ Value \ Description 1; UV-Vis; 234 nm; Equilibration 2; Reagent; 2 mL; Substrate buffer 3; UV-Vis; 234 nm; Equilibration 4; Reagent; varies; Compound 5; UV-Vis; 234 nm; Equilibration 6; Reagent; 50-200 nM; Enzyme 12-hLO 7; UV-Vis; 234 nm; Enzymatic reaction Step \ Notes 1; Blank cuvette to air. 2; 10 uM AA, 25 mM HEPES, 0.01% Triton X-100, pH 8. 3; No change in absorbance ensured. 4; Compound vehicle or compound in various concentrations depending on potency. 5; No change in absorbance ensured. 6; Enzyme concentration to achieve reaction rate between 0.02 and 0.04 AU/s. 7; Enzymatic reaction visualized until completion.

Chain of Polyunsaturated fatty acid lipoxygenase ALOX12 (Homo sapiens) (P18054 whole entry, looked up): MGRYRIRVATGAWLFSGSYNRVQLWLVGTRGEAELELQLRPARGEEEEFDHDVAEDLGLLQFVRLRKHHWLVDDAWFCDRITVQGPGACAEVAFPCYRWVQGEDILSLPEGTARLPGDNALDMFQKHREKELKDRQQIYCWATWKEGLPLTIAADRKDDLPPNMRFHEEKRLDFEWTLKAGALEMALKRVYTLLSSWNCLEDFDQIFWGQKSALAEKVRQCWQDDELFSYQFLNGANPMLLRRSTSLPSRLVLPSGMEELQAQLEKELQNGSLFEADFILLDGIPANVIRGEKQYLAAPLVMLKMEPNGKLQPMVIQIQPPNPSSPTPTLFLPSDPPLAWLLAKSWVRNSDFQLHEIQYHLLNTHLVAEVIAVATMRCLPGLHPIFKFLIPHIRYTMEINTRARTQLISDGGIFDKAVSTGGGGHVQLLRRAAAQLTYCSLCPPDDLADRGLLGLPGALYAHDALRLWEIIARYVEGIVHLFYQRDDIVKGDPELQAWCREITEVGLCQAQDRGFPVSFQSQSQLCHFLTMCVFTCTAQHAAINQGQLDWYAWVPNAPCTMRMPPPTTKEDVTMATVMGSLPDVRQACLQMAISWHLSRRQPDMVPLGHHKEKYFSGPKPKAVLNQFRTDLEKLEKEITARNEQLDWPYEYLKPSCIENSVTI

Potency, active:
CSc1ccc(S(=O)(=O)Nc2ccc(S(=O)(=O)Nc3ccc(C)cc3)cc2)cc1 21.1 µM
COc1ccc2nc(NC(=O)c3cccc(OCc4c(C)noc4C)c3)sc2c1 36.7 µM
CCOC(=O)Cc1cc(=O)n(-c2nc3ccccc3s2)[nH]1 22.4 µM
O=S(=O)(Nc1ccc(O)c(Sc2nc3ccccc3s2)c1)c1ccc(Cl)cc1 8.77 µM
COc1ccc(-c2[nH]ncc2-c2ccc(Cl)cc2)c(O)c1 28.6 µM
COc1ccc(-c2n[nH]c(C)c2-c2ccc(Cl)cc2)c(O)c1 19.4 µM
Oc1ccc(Cl)cc1-c1cc(-c2ccco2)[nH]n1 21.5 µM
O=C(CSc1n[nH]c(-c2ccccc2)n1)c1ccc(O)c(O)c1 24.2 µM
CSCCC(NC(=O)c1ccc(Cl)cc1)C(=O)OCC(=O)Nc1ccc(C#N)cc1 (stereo not given) 18.3 µM
Oc1ccccc1-c1cc(-c2ccc3c(c2)OCCO3)n[nH]1 31.3 µM
CCc1cc(-c2[nH]ncc2-c2ccc3c(c2)OCO3)c(O)cc1O 22.2 µM
O=C(/C=C/c1ccc(O)c(O)c1)c1ccc(S(=O)(=O)N2CCCCCC2)cc1 27.2 µM
COc1ccc(C(Nc2ccccn2)c2c(NC(=O)c3ccco3)sc(C)c2C)cc1 (stereo not given) 23.2 µM
Oc1ccc(C2=Nn3c(nnc3-c3ccco3)SC2)cc1O 33.3 µM
O=C(Nc1nnc(-c2ccccn2)o1)c1ccc(Br)cc1 3.26 µM
Cc1ccc(C(=O)/C=C/c2c[nH]c3ccccc23)cc1 34.6 µM
COc1ccc(-c2n[nH]c(C(F)(F)F)c2-c2cc3ccccc3o2)c(O)c1 21 µM
CCc1ccc(S(=O)(=O)/N=C2/C=C(Sc3ncn[nH]3)C(=O)c3ccccc32)cc1 23.2 µM
Cc1oc2c(O)c(O)ccc2c(=O)c1-c1cnn(-c2ccccc2)c1 15.5 µM
COc1cc(CNc2ccc(O)cc2)cc(Br)c1OCc1ccccc1F 24.1 µM
CC(Oc1ccc(Cl)cc1Cl)C(=O)NC1=NN(c2ccccc2)C(=O)C1 (stereo not given) 15.5 µM
Cc1ccc(C(=O)Nc2nnc(-c3ccco3)o2)cc1C 15.7 µM
CN(C)c1nccc(N(Cc2ccccc2)Cc2ccccc2)c1C#N 15.7 µM
CCc1cc(-c2n[nH]c(C)c2Oc2ccc(C(C)C)cc2)c(O)cc1O 20.2 µM
Oc1ccc(-c2nc(-c3ccc(O)c(O)c3)cs2)cc1 0.7 µM
Cc1nc(N)sc1-c1csc(N(C)c2ccc(O)cc2)n1 15.6 µM
Cc1ccc(S(=O)(=O)Nc2ccc(NC(=O)Nc3cccc(C(F)(F)F)c3)cc2)cc1 35 µM
Cc1[nH]nc(-c2ccc(O)cc2O)c1-c1ccc(Cl)cc1 19 µM
Cc1[nH]nc(-c2ccc(O)cc2O)c1Oc1ccccc1 27 µM
COc1ccc(Cc2nc(C(=O)Nc3ccc(OC)cc3)cs2)cc1 35.8 µM
Cc1cc(C)c2cc(CN(Cc3nnnn3C3CCCCC3)CC3CCCO3)c(=O)[nH]c2c1 (stereo not given) 26.9 µM
COc1ccc(/C=C/c2nc(-c3ccccc3O)n[nH]2)cc1 18.9 µM
CCCOC(=O)c1ccc(Oc2c(-c3ccc(O)cc3O)n[nH]c2C)cc1 16.7 µM
COc1cccc(-c2cnc(NCc3cc(Cl)ccc3O)n2C)c1 32.7 µM
CC1=NN(c2ccc(Cl)cc2)C(=O)C1C(c1cccc(O)c1)c1c(C)[nH]n(-c2ccc(Cl)cc2)c1=O (stereo not given) 7.55 µM
Cc1cc(Cl)cc(Cl)c1OCC(=O)NCc1ccco1 20.4 µM
Oc1ccc(-c2csc(-c3ccccc3)n2)cc1O 0.94 µM
O=C(Nc1nnc(-c2ccc(Cl)cc2)o1)c1ccccc1Br 18.3 µM
Oc1ccccc1-c1cc(-c2ccccc2Cl)[nH]n1 16 µM
Cc1ccc(NC(=O)Nc2cccs2)c(Cl)c1 22.4 µM
